In PubChem BioAssay AID488841 (Sanford-Burnham Center for Chemical Genomics, 2010):
Screen size: about 1,400 compounds; about 380 (27%) were called active.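 The calls were made as follows: active = mean inhibition above 50% across duplicate retests at 10 µM; inactive = the rest.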 This is one part of the list.

Assay: yeast NALP1 reporter signal suppression – S. cerevisiae, luminescence, single concentration, NALP1 inhibitor project, confirmation (AID 488841);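 also: plate controls were DMSO in galactose medium for no effect and cells in plain SD medium for full effect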
Settings: S. cerevisiae NALP1/ASC/Caspase-1 reporter, beta-gal luminescence; at 10 µM; active compounds read high

inhibition, active:
O=C(NN1C(=O)c2cc(Br)ccc2NC1c1cc(Br)cc(Br)c1O)c1ccncc1 (stereo not drawn) 64.8%
CNC(=O)c1nnsc1S(=O)(=O)c1ccc(Cl)cc1 86.2%
O=c1sc(Nc2ccccc2)nc2ccsc12 78.8%
CC1=CC(=O)C=C(C)C1=NOS(=O)(=O)c1ccccc1 53.9%
CCOc1ccccc1C(=O)Nc1cnn(Cc2ccc(F)cc2)c1 57.7%
CC(=O)N1N=C(c2ccc3ccccc3c2)OC1(C)C 77.3%
N#C/C(=C/c1cccs1)c1nc2ccccc2[nH]1 89%
O=S(=O)(NC1CCCCC1)c1ccc(F)c2ccccc12 51.6%
O=C(NCCCc1ccccc1)c1ccccc1O 53%
O=C1CC(c2ccccc2Cl)CC(O)=C1C=Nc1ccccc1 (stereo not drawn) 52.8%
CCOC(=O)C(=Cc1cc(=O)c(OC)co1)C(=O)OCC 79.3%
O=CC1=C(c2ccccc2)Oc2ccccc2O1 94.8%
COc1ccc2c(c1)O/C(=C\c1sccc1C)C2=O 65.4%
CCOC(=O)C(C(=O)OCC)C(C(=O)OCC)N1CCOCC1 (stereo not drawn) 64.8%
Clc1ccc(Nc2ccc(NCc3ccccc3)nn2)cc1 75.7%
CNC(=S)N/N=C/c1cc(Br)cc(Br)c1O 75.7%
CCN1/C(=C/c2ccc3cc(C)ccc3[n+]2CC)Sc2ccccc21 101%
CCCCCOc1ccc(Br)cc1/C(C)=N/NC1=NCCN1 51.2%
CC(C)N1CCC2(CC1)N=C(c1ccc3c(c1)OCO3)CC(c1cc(Cl)ccc1O)N2 (stereo not drawn) 62.8%
Cc1ccc(C(=O)O)cc1N=Cc1cc(Br)cc(Br)c1O 59%
COC(=O)c1sccc1NC(=O)c1csc(C)c1 54%
CSc1cc(N2CCOCC2)nc(-c2ccccc2Cl)n1 72%
COc1ccccc1N1CCN(CCCCOc2cccc3ccccc23)CC1 62.8%

inhibition, inactive:
Cc1cccc(C)c1NC(=O)CSc1nc2ccccc2c(=O)[nH]1 31.1%
COc1ccc(/C=N/NC(=O)c2csc(-n3nc(C)cc3C(F)(F)F)n2)cc1 17.9%
CCOC(=O)c1ccccc1NC(=O)COc1cc(=O)n(CC)c2ccccc12 8%
CCOc1ccc(C2N(c3ccc(F)cc3)C(=O)C3CCCN32)cc1 (stereo not drawn) 16.4%
Cc1cc(C)c(NC(=O)/C(=C/c2ccccc2)c2ccccc2)c(C)c1 31.8%
Cc1cccnc1NC(=O)c1ccccc1NC(=O)C(C)(C)C 36.7%
O=C(NC1CCCC1)C(c1ccccn1)N(C(=O)c1csnn1)C1CC1 (stereo not drawn) 18.6%
CCn1c2ccccc2c2cc(NC(=O)c3ccc(C)c([N+](=O)[O-])c3)ccc21 42.1%
CCOc1ccc(C(=O)NC(=S)Nc2ccccc2N2CCCCC2)cc1[N+](=O)[O-] 43.9%
O=C1C(Nc2ccccc2)=C/C(=N/S(=O)(=O)c2cccs2)c2ccccc21 49.6%
Cc1ccc2cc(CN(Cc3ccco3)C(=O)NC3CCCCC3)c(=O)[nH]c2c1C 18.7%
Cc1ccc(Nc2nnc(SCC(=O)Nc3ccc(S(=O)(=O)N4CCOCC4)cc3)s2)cc1 18.2%
Clc1ccc(OCCCN2CCCC2)cc1Cl 39.5%
O=C(c1ccc(F)cc1)c1cn(Cc2ccc(F)cc2)c2cc3c(cc2c1=O)OCCO3 26.4%
CCN(c1cccc(C)c1)S(=O)(=O)c1cccc(C(=O)O)c1 26.2%
CCCCCC(=O)Nc1ccc2oc(-c3cccnc3)nc2c1 44.2%
Cc1cccc(C)c1NC(=O)C(Cl)C(=O)c1ccccc1 (stereo not drawn) 12.7%
CCOC(=O)N1CCN(CC(O)COc2ccccc2C(C)(C)C)CC1 (stereo not drawn) 42.4%
O=C(CSc1ncn[nH]1)NC12CC3CC(CC(C3)C1)C2 22.3%
O=C(/C=C\Nc1cccc(F)c1)c1cccs1 31.6%
Cc1ccc(NC(=O)CN(C)C(=O)COc2cccc3cccnc23)cc1 25.3%
CC(=O)N1CCCc2cc(S(=O)(=O)N3CCc4ccccc4C3)ccc21 33.2%
COc1ccc(C(=O)Nc2ccc(S(=O)(=O)Nc3nccc(C)n3)cc2)cc1OC 31.2%
Cn1c(=O)c2c(nc(Sc3ncccn3)n2Cc2ccccc2Cl)n(C)c1=O 29.4%
Cc1sc2ncnc(N/N=C/c3ccccc3O)c2c1C 40.2%
Oc1c(Br)cc(Br)cc1C=Nc1cccnc1 36.4%
CC(C)Cn1c(CN(Cc2ccccc2)Cc2ccccc2)nc2c1c(=O)n(C)c(=O)n2C 35.5%
COC(=O)c1c(S(=O)(=O)NCc2ccccc2)sc(C(=O)O)c1C 22%
CC(C)Sc1nnc([C@H](Cc2ccccc2)NC(=O)OC(C)(C)C)o1 30.7%
Cc1cc(=O)n2ccccc2c1C#N 9.65%
O=C(/C=C/c1cccc([N+](=O)[O-])c1)c1ccco1 38.9%
Cc1cccc(C)c1C(OCCN(C)C)C1CCCCC1 (stereo not drawn) 37%
C=CCNCCCCOc1ccc(Br)cc1C 41.7%
Cc1ccc(S(=O)(=O)N(C)C)cc1NC(=O)Nc1ccccc1F 21.1%
COc1ccc(C(=O)O/N=C(\N)Cc2ccc(Cl)cc2Cl)cc1OC 40.5%
O=C(Cc1ccc(Cl)cc1)Oc1cccc2cccnc12 27.7%
Cc1nc([N+](=O)[O-])c(Br)n1CC(=O)c1ccc(Cl)cc1 37.6%
COc1ccc(CCNC(=O)C2CCN(S(=O)(=O)c3ccc(Cl)cc3)CC2)cc1OC 5.6%
O=C(O)c1ccccc1SC1CC(=O)N(c2ccccc2)C1=O (stereo not drawn) 37.8%
COc1ccccc1OCC(=O)N/N=C/C=C/c1ccc([N+](=O)[O-])o1 32.6%
COc1ccc(-c2csc(N3C(=O)C4C5c6ccccc6C(c6ccccc65)[C@@H]4C3=O)n2)cc1 (stereo partly drawn) 45.8%
C=CCn1c(=O)c2ccc(C(=O)NCc3ccccc3)cc2n(Cc2ccccc2Cl)c1=O 27%
O=P(CCCCCCCCCP(=O)(c1ccccc1)c1ccccc1)(c1ccccc1)c1ccccc1 39%
COc1ccc(OCC#CCNC(C)(C)C)cc1 33.4%
CCc1ccc(C(=O)NC(CC(C)C)C(=O)O)cc1 (stereo not drawn) 24.6%
CC(NC(=O)Nn1cnnc1)(C(F)(F)F)C(F)(F)F 9.3%
CC(=O)C1=C(O)C(=O)N(CCC(=O)O)C1c1ccc(Cl)cc1Cl (stereo not drawn) 24.1%
CCc1ccc(CC(=S)N2CCOCC2)cc1 42.3%
O=S(=O)(CC(CN1CCCC1)N1CCCC1)c1ccc2ccccc2c1 (stereo not drawn) 21.4%
C/C(=C(\C#N)C(=O)NCc1ccccc1)N(C)C 33.3%
CN(C)Cc1ccccc1Sc1ccccc1Br 28.9%
CCc1ccc(OCCCC(=O)Nc2cccc(C(=O)O)c2)cc1 27.1%
COC(=O)c1ccc(NC(=O)c2ccccc2N(C)S(=O)(=O)c2ccccc2)cc1 37%
N#C/C(=C\c1ccc([N+](=O)[O-])o1)c1nc2ccccc2[nH]1 24.8%
Cc1cc(NC(=O)/C=C/c2ccccc2Cl)no1 46.5%
O=C(CCl)Nc1nc(-c2ccco2)c(-c2ccco2)s1 32.2%
CCCCNC1CCS(=O)(=O)C1 (stereo not drawn) 24%
O=S(=O)(Nc1cccnc1)c1cccs1 26.2%
CCOC(=O)c1c(C)c(C(=O)NCCCOC(C)C)c(C)n1C 26.2%
COC(=O)c1cc(OC)c(OC)cc1NC(=S)N1CCN(c2ccccc2)CC1 30%
O=c1c(Br)c(N2CCCC2)cnn1-c1ccccc1 41.4%
C=CCc1cc(Cl)ccc1OCCOCCNCCOC 41.8%
O=C(O)CC1NC(=S)N(c2ccccc2)C1=O (stereo not drawn) 29.9%
O=C1C=CC(=O)N1CCNc1ncc(C(F)(F)F)cc1Cl 46.6%
Cc1ccc(S(=O)(=O)c2nc(C)oc2NCc2ccccc2)cc1 35%
